MARV entry inh – Marburg virus entry inhibition | Marburg virus pseudotype entry/binding inhibition, cell-based | Potency, µM (highest dose often 49.2 µM), for inactives: at the top dose activity change, negative = inhibition, usual class: inhibitors | 18,000 tested, 6.5% active | AID 720532
LASV entry inh – inhibitors of Lassa virus binding or entry into cells | Potency, µM (titrated, usually from 49.2 µM), without a hit: at the top dose activity change, negative = inhibition, usual class: inhibitors | 18,000 tested, 4.1% active | AID 720533 | Lassa virus pseudotyped entry inhibition, cell-based qHTS
Numbers without * were called inactive; ? = inconclusive; . = not tested or not shown; ! = not active in a repeat; [ ] = dose if it differs, or a comment. A selection: hits, their analogues and other compounds. The true share with any hit is near 7.1%. Calls follow the shape of the full dose curve; tested in HEK293 cells. % is scaled to controls: 0 for no effect and ±100 for the full control effect; potency is read from the fitted curve at half-maximal effect.

SMILES	MARV entry inh	LASV entry inh
COc1ccc(-c2ccc3c(n2)CCCN3CC(O)CN2CCCc3nc(C)c(C)cc32)cc1 (configuration not stated)	53.1%[8.59 µM]	11.9%[8.59 µM]
COc1ccc(C2/C=C\CC(OCc3ccccc3)CC(=O)N2Cc2cccc(F)c2)cc1 (configuration not stated)	-19.8%	?
COc1ccc(O[C@H]2C=C[C@@H](c3ccccc3)O[C@H]2COC(=O)CCC(C)=NOC[C@@H](O)COCc2ccco2)cc1	9.9%[8.59 µM]	.
c1ccc2c(c1)[nH]c1cnccc12	11.5%	16.4%
CCCCNCC(O)c1ccc(O)cc1 (configuration not stated)	5.7%	-2.1%
O=C1[C@@H]2[C@H]3[C@H](O)[C@H](O)CC(=NOC[C@@H](O)COCc4ccco4)[C@H]3CC[C@H]2C(=O)N1C[C@@H]1CCCO1	3.6%[8.59 µM]	-13.7%[8.59 µM]
CCC1(C2CCN(Cc3cc4ccccc4o3)CC2)NC(=O)N(CC2COc3ccccc3O2)C1=O (configuration not stated)	31.6µM*	-30.0%
N#Cc1c(NC(=O)CN2CCOCC2)sc2c1CCCC2	0.4%	27.1%
O=C1[C@H]2[C@@H]3[C@@H](O)[C@H](O)CC(=NOCc4ccccc4)[C@@H]3CC[C@H]2C(=O)N1Cc1ccc2c(c1)OCO2	-17.5%[8.59 µM]	8.5%[8.59 µM]
CC(C)C1C(=O)N(Cc2cn(CCC3OCCCO3)nn2)CCS(=O)(=O)N1Cc1ccc(-c2ccc(F)cc2)cc1 (configuration not stated)	?	-20.8%
O=C(N/N=C\c1ccccc1O)c1ccccc1O	7.08µM*	7.94µM*
CC(=O)OC[C@H]1O[C@H](C#Cc2ccccc2)C=C[C@H]1O	-3.2%[8.59 µM]	5.1%[8.59 µM]
C=C(C)[C@]12C[C@@H](C)[C@@]34OC(Cc5ccccc5)(O[C@@H]1[C@@H]3C=C(COC(=O)Cc1cc(I)c(O)c(OC)c1)C[C@]1(O)C(=O)C(C)=C[C@@H]41)O2	12.6µM*	17.8µM*
CC(C)C[C@@H]1COc2cccc(NN3CCN(C)CC3)c2S(=O)(=O)N1	-3.9%	8.0%
CN(C)CC(O)Cn1c2ccc(Br)cc2c2cc(Br)ccc21 (configuration not stated)	7.94µM*	22.4µM*
COC(=O)C1=C(C)N(Cc2ccccc2)C(=NCCc2ccccn2)NC1c1cccc(F)c1 (configuration not stated)	-21.0%[8.59 µM]	-7.8%[8.59 µM]
CN(C)C1CCN(CCCOc2ccc(-c3ccc(C#N)cc3)cc2)C1 (configuration not stated)	11.2µM*	?
C#CCCCON=C1C[C@@H](O)[C@H](O)[C@H]2[C@@H]3C(=O)N(c4ccc(F)cc4F)C(=O)[C@@H]3CC[C@@H]12	-8.0%[8.59 µM]	16.6%[8.59 µM]
Cc1c(C)n(CCN(C)C)c2ccc(C(=O)OCCN(C)C)cc12	3.98µM*	31.6µM*
COc1cc(OC)c2c(-c3ccccc3)cc(=O)oc2c1C(CCN1CCOCC1)c1ccc(N(C)C)cc1 (configuration not stated)	10µM*	?
CC(=O)N1C(=O)NC(C)=C(C#N)C1c1ccccc1 (configuration not stated)	-10.4%[8.59 µM]	11.4%[8.59 µM]
c1ccc2c(c1)Sc1ccccc1N2CC1CN2CCC1CC2 (configuration not stated)	12.6µM*	?
CC(C)NC[C@H](O)COc1cccc2ccccc12	15.8µM*!	-7.5%
CNCC(=O)N[C@@H](CCCN=C(N)N)C(=O)N[C@H](C(=O)N[C@@H](Cc1ccc(O)cc1)C(=O)N[C@H](C(=O)N[C@@H](Cc1cnc[nH]1)C(=O)N1CCC[C@H]1C(=O)N[C@@H](C)C(=O)O)C(C)C)C(C)C	16.0%	-4.8%
Cc1ccc2[nH]c3c(c2c1)CN(C(=O)CC1(c2ccccc2)CC(=O)N(Cc2cccnc2)C1=O)CC3 (configuration not stated)	-25.5%	-25.2%
SMILES	MARV entry inh	LASV entry inh
COC(=O)C1=C(C)N(Cc2ccccc2)C(=NCCc2cccnc2)NC1c1ccccc1 (configuration not stated)	-11.4%[8.59 µM]	6.4%[8.59 µM]
COC(=O)C1=C(C(=O)OC)[C@@H]2N(Cc3ccccc3)c3ccccc3[C@@]23C[C@@H](C(=O)OC)N(C(=O)NCCBr)C3=N1	7.6%[8.59 µM]	-13.6%[8.59 µM]
CCCCCC(=O)O[C@]1(C(C)=O)CC[C@H]2[C@@H]3CCC4=CC(=O)CC[C@]4(C)[C@H]3CC[C@@]21C	?	31.6µM*
O=C(O)c1ccc(CCN2CCN(CC=Cc3ccc(Cl)cc3)CC2)cc1	10.5%	0.1%
C[C@@H]1O[C@H](O[C@@H]2[C@H](C)O[C@H](O[C@@H]3[C@H](C)O[C@H](O[C@H]4CC[C@]5(C)[C@@H](CC[C@@H]6[C@H]5C[C@@H](O)[C@]5(C)[C@@H](C7=CC(=O)OC7)CC[C@]65O)C4)C[C@@H]3O)C[C@@H]2O)C[C@H](O)[C@@H]1O	0.891µM*	0.126µM*
CC[N+]1(C)[C@@H]2CC[C@H]1CC(OC(=O)[C@H]1CC[C@@](C(=O)OC3C[C@H]4CC[C@@H](C3)[N+]4(C)CC)(c3ccccc3)c3ccccc31)C2 (some centres not stated)	-6.9%[17.8 µM]	-1.6%[17.8 µM]
C=CCN=C1NC(CCc2ccccc2)C(C(=O)OC)=C(C)N1CC (configuration not stated)	?	-13.4%[8.59 µM]
COCC1=C2c3ccccc3[C@H](C[N+](=O)[O-])C(C(=O)OC)(C(=O)OC)C[C@@H]2n2c(=O)n(-c3ccccc3)c(=O)n2C1	-14.6%	7.08µM*!
C[C@@H](O)[C@H]1C(=O)N2C(C(=O)[O-])=C(SC3Cn4cnc[n+]4C3)[C@H](C)[C@H]12 (some centres not stated)	6.4%	-10.3%
O=C(C[C@H]1C(=O)N(Cc2cccnc2)C[C@@H]1c1ccc(Br)cc1)Nc1ccc(Br)cc1	-23.8%	-27.4%
COc1cc(Nc2nccc(Nc3ccc4c(C)[nH]nc4c3)n2)cc(OC)c1OC	9.96µM*	?
CCN(CC)C(=O)N[C@H]1C[C@@H]2c3cccc4[nH]cc(c34)C[C@H]2N(C)C1	5.2%	-7.8%
O=c1c2ccccc2[se]n1-c1ccccc1	22.4µM*!	25.1µM*!
c1ccc(Oc2ccc(Nc3ncc(-c4ccccc4)o3)cc2)cc1	4.7%	.
CCCCCC(=O)N1C[C@@H](O)[C@H](n2cc(COC(=O)c3ccccc3)nn2)C[C@H]1c1ccc(OC)cc1	-17.5%	11.1%
COCC(=O)O[C@]1(CCN(C)CCCc2nc3ccccc3[nH]2)CCc2cc(F)ccc2[C@@H]1C(C)C	8.91µM*	20µM*
NS(=O)(=O)c1ccc(-c2ccc3c(NC(=O)C4CC4)n[nH]c3c2)cc1	-13.7%	-2.5%
C=CCc1cccc(/C=N/NC(=O)CN2CCN(Cc3ccccc3)CC2)c1O	?	12.6µM*
Cc1ccc(-c2cc3c(NC(=O)C4CC4)ncnc3o2)cc1	44.0%	26.5%
C[C@H](CSC(=O)c1ccccc1)C(=O)N1C[C@@H](Sc2ccccc2)C[C@H]1C(=O)O	12.7%	-8.0%
CCOC(=O)CN1C(=O)[C@]2(O[C@H](C)CC3=CCCC32)c2c(Br)cccc21 (some centres not stated)	?	-7.3%[8.59 µM]
COCOc1c2c(c(OCOC)c3c(OCOC)cccc13)C(=NNS(=O)(=O)c1ccc(C)cc1)C1=C2CCCC1	?	-22.2%[8.59 µM]
COc1ccccc1CNc1nc(-c2ccccc2CN(C)C)nc2ccccc12	11.2µM*	?
CCCNC(=O)OC[C@H]1O[C@H](CCON=C(C)CCN2CCCc3nc(C)c(C)cc32)C=C[C@H]1Oc1ccc(OC)cc1	?	28.1%[8.59 µM]
OC[C@@H](O)[C@H]1O[C@@H]2O[C@@H](C(Cl)(Cl)Cl)O[C@@H]2[C@H]1O	-7.9%	-5.3%
SMILES	MARV entry inh	LASV entry inh
CNCCNS(=O)(=O)c1cccc2cnccc12	-15.6%	23.2%
CCN(CC)CCOC(=O)c1ccc(N)cc1	-12.0%	5.9%
CCOC(=O)CN1C(=O)NC(c2ccc(Br)cc2)C(C(=O)OC)=C1C (configuration not stated)	-10.5%[8.59 µM]	-4.0%[8.59 µM]
Cc1nc(-c2ccc(-c3ccc(C(=O)N4CCc5cc6c(cc54)C4(CCN(C)CC4)CO6)cc3)c(C)c2)no1	10µM*	28.2µM*
COC(=O)C1=C(C)N(Cc2ccccc2)C(=NCc2ccccc2)NC1c1ccccc1 (configuration not stated)	?	29.5%[8.59 µM]
Nc1ccn([C@@H]2O[C@H](CO)[C@@H](O)[C@H]2O)c(=O)n1	7.5%	-5.5%
CC[n+]1c(/C=C/N(C)c2ccccc2)n(-c2ccccc2)c2ccc(-c3nc4ccccc4s3)cc21	2µM*	3.16µM*
CC1=C[C@@H](C)O[C@@]2(C1)C(=O)Nc1cccc(Br)c12	0.6%[8.59 µM]	-37.4%[8.59 µM]
COCc1cc(O)c(O)c(O)c1-c1c(COC)cc(O)c(O)c1O	7.94µM*	-14.1%
Oc1ccc(Cl)cc1Sc1cc(Cl)ccc1O	?	12.6µM*
COC(=O)[C@]1(C)CC[C@@]2(C)CC[C@@]3(C)C4=CC=C5C(=CC(=O)C(O)=C5C)[C@@]4(C)CC[C@@]3(C)C2C1 (some centres not stated)	3.55µM*	5.62µM*
